# Measured values as given in the supplement of paper PMC10338343.
# ± gives the standard deviation.
# Assays:
# [1] = system: MILI (PIWIL2) piRISC loaded with L1MC piRNA (26 nt); assay: pre-steady-state target cleavage rate (min^-1); guide: L1MC piRNA 5'p-UAACUAAAUACUAUGCAAGCUGUAGG; higher = faster piRNA-guided slicing of the target
# Procedure, shortened: (§1)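 A transcribed, DNA-blocked target RNA library (0.1 nM) and 1 nM active affinity-purified piRISC bearing one synthetic guide were incubated in HEPES–potassium acetate buffer at 33 °C for 0–8 or 0–960 min, either with or without 500 nM GTSF1 partner protein. Uncleaved targets were sequenced, normalised to depth and to weakly complementary targets, and pooled over three trials, with k3 capped at 0.0001 min^-1. The pre-steady-state cleavage rate was derived with a burst-and-steady-state fit.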
# [2] = system: EfPiwi piRISC loaded with L1MC piRNA (26 nt); assay: pre-steady-state target cleavage rate (min^-1); auxiliary factor: 500 nM Ephydatia muelleri Gtsf1; guide: L1MC piRNA 5'p-UAACUAAAUACUAUGCAAGCUGUAGG; MIWI and MILI are mouse PIWI proteins and EfPiwi is from a freshwater sponge; tags in brackets are library labels; higher = faster piRNA-guided slicing of the target
# Procedure, shortened: as §1
# [3] = auxiliary factor: 500 nM mouse GTSF1
Sequence,"pre-steady-state target cleavage rate [1, 3]",pre-steady-state target cleavage rate [2],pre-steady-state target cleavage rate ([1]; auxiliary factor: none (no GTSF1))
UCCUGCUACAGCUUGGAUAGUAUUUAGAUA,0.0476 ± 0.016,0.00339 ± 0.001,
UCCUGGAACAGCUUGCACUAGUAUUUAGUUA,0.0388 ± 0.0091,0.00312 ± 0.0026,
UCCUGCUACAGCUUGCAUAGUAUAUAGAAA,0.0314 ± 0.01,0.00298 ± 0.0025,
UCCUGGAUCAGCUUGCAUUGUAUUUAGUAA,0.144 ± 0.014,0.00441 ± 0.0018,
UCCUGCUACAGCUUGCAUAGUAAUUAGAAA,0.0259 ± 0.0091,0.00362 ± 0.0016,
UCCUGGAACAGCUUGCAUAGUAUAAUGUUA,0.0834 ± 0.018,0.00416 ± 0.0026,
UCCUCGAACAGCUUGCAUAGUAUUUACAAA,0.0992 ± 0.021,0.00433 ± 0.0025,
UCCUGCUACAGCUUGCAUAGUGUUUAGUUA,0.197 ± 0.02,0.0065 ± 0.0019,0.00436 ± 0.0027
UCCUGGAACUCCUUGCAUAGUAUUUAGAAA,0.162 ± 0.029,0.00313 ± 0.0019,
UCCUCCUACAGGUUGCAUAGUAUUUAGAAA,0.12 ± 0.023,0.00461 ± 0.0014,
UCCUGGAUGAGCUUGCAUAGUAUAAAGUUA,0.255 ± 0.047,0.00848 ± 0.0042,
UCCUCCUACAGGAUGCAUAGUAUUUUCAAA,0.0564 ± 0.017,0.00259 ± 0.0025,
UCCUGGAACACCAUGCAUAGUAUUUAGUUA,0.163 ± 0.018,0.00616 ± 0.0041,
UCCUGGAUCAGCUUGCAUAGUAUUUUGAAA,0.108 ± 0.027,0.00318 ± 0.0016,
UCCUGCUACAGCUUGCAUAGUUUUAGUUA,0.0113 ± 0.0045,0.00248 ± 0.0013,
UCCUGGAACAGCUUGCAUAGUAUUUUGAAA,0.0888 ± 0.027,0.00294 ± 0.0022,
UCCUCCUACAGCUUCCAUAGUAUUUAGUAA,0.0254 ± 0.011,0.0037 ± 0.0018,
UCCUCCUACAGCUUGCAUACUAUUUUGUUA,0.0272 ± 0.0077,0.00468 ± 0.0034,
UCCUCCUACAGCUUGCAUAUAUUUAGUUA,0.0398 ± 0.0083,0.00725 ± 0.0034,
UCCUGGAACAGCUUGCAUAGUAUUUAUUUA,0.113 ± 0.026,0.00534 ± 0.0034,
UCCUGGAUCACCUUGCAUAGUAUUUAGUAA,0.247 ± 0.038,0.00344 ± 0.0031,
UCCUGGAUGUGCUUGCAUAGUAUUUAGAAA,0.0532 ± 0.013,0.00293 ± 0.0018,
UCCUCCUACAGCUUGCAUUGUAUUUAGAUA,0.119 ± 0.019,0.00539 ± 0.0029,
UCCUCCUACAGCUUGCAUAGUAAAAAGAAA,0.075 ± 0.02,0.00287 ± 0.0026,
UCCUCGUACAGCUUGCAUAGUAUUUUCAAA,0.0759 ± 0.02,0.0038 ± 0.0029,
UCCUGGAACAGCUUGCAUAGUAUUUACAAA,0.222 ± 0.048,0.00238 ± 0.0019,
UCCUCCUACAGCUUGCAUAGAAUUUAGAAA,0.0449 ± 0.015,0.00385 ± 0.0019,
UCCUCCUACACGUUGCAUAGUAUUUAGAAA,0.161 ± 0.029,0.00396 ± 0.003,

Sequence,"pre-steady-state target cleavage rate [1, 3]",pre-steady-state target cleavage rate [2],pre-steady-state target cleavage rate ([1]; auxiliary factor: none (no GTSF1))
UCCUCCUACUCGUUGCAUAGUAUUUAGAAA,0.076 ± 0.019,0.004 ± 0.0035,
UCCUGGAUGUGCUUCCAUAGUAUUUAGUAA,0.0304 ± 0.012,0.00486 ± 0.003,
UCCUGCUACAGCUUGCAUACUAUUAAGUUA,0.0719 ± 0.018,0.00453 ± 0.0019,
UCCUCCUACAGCUUGCAUAGAUUUAGUUA,0.00908 ± 0.0047,0.00442 ± 0.0029,
UCCUCCUACAGCUUGCAUAGUAUAAACAAA,0.165 ± 0.043,0.00398 ± 0.0028,
UCCUGGAUCAGCUUGCAUAGUAUUAAGAAA,0.0751 ± 0.02,0.00459 ± 0.0022,
UCCUCCUACACCUUGCAUAGUAUUUAGAUA,0.161 ± 0.044,0.004 ± 0.0023,
UCCUGGAUGUCCUUGCAUAGUAUUUAGAUUA,0.101 ± 0.022,0.00316 ± 0.003,
UCCUGCUACACCUUGCAUAGUAUUUUGUUA,0.1 ± 0.032,0.00317 ± 0.0023,
UCCUGGAUGAGCAUGCAUAGUAUUUAGAAA,0.121 ± 0.025,0.00289 ± 0.0024,
UCCUGGAUGUGCUUGCAUAGUAUUUACGUUA,0.129 ± 0.026,0.00702 ± 0.0042,
UCCUGCUACACCUUGCAUACUAUUUAGUUA,0.0767 ± 0.022,0.00403 ± 0.0024,
UCCUGGAUGAGCUUGCAUAGUAUUUAUUA,0.0142 ± 0.0067,0.00268 ± 0.0022,
UCCUGCUACAGCUUGCAAAGUAUUUAGAUA,0.0895 ± 0.012,0.00421 ± 0.0024,
UCCUGGUACAGCUUGCAUACUAUUUAGAAA,0.0227 ± 0.011,0.00236 ± 0.0018,
UCCUCGAUCAGCUUGCAUAGUAUUUUCAAA,0.0652 ± 0.014,0.00433 ± 0.0023,
UCCUGGAUGAGCUAGCAUAGAAUUUAGUUA,0.0337 ± 0.011,0.00286 ± 0.0026,
UCCUCCUACACCUUGCAUAGUUUUUAGUUA,0.0414 ± 0.012,0.00443 ± 0.002,
UCCUCCUAGUCCUUGCAUAGUAUUUAGAAA,0.0654 ± 0.017,0.00217 ± 0.0013,
UCCUGGAACAGCUUGCCAUAGUAUUUAGUUA,0.163 ± 0.018,0.0042 ± 0.0019,
UCCUGGUACAGCUUGCAUAGUAUUAACUUA,0.0223 ± 0.0097,0.0032 ± 0.0024,
UCCUGGUACAGCUUGCUAUAGUAUUUAGUUA,0.0224 ± 0.009,0.00339 ± 0.0031,
UCCUCCUACAGCUUCCAUAGUAUUUACUUA,0.0137 ± 0.0064,0.00277 ± 0.0024,
UCCUCCUACAGCUUGCAUAAGUAUUUAGUUA,0.0109 ± 0.0055,0.00345 ± 0.0019,
UCCUCCUACAGCUUGCAUAGUUUUUACAAA,0.0506 ± 0.013,0.00552 ± 0.0037,
UCCUCCUACAGCUUGCAUAGUAAUAAGUUA,0.129 ± 0.021,0.0073 ± 0.004,
UCCUGCUACACCUUGCAUAGUAUUAAGUUA,0.178 ± 0.034,0.00618 ± 0.0036,
